Records with an inconclusive call do not appear. Unless noted, the call rests on the fitted dose curve; in most records, active means well fitted curve in either direction with a large enough effect (not every such curve was filed as active); inconclusive means small, poorly fitted or top-dose-only effect, or another doubt; inactive means flat fitted curve, though single readings scatter.
Experiments:
[1] = AP1 Signaling Pathway (AID 357); details: ME-180 AP-1-bla reporter, EGF-induced, beta-lactamase ratio, 5 h; at 17.2 µM (top of the series) unless noted;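 further: ME-180 reporter cells stimulated with EGF at its EC50 level; on the % scale 0 is the no-effect control and ±100 the full control effect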
Method in brief: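 Titration-series screen for positive or negative modulators of EC50 EGF-induced signaling in ME-180 cells carrying an AP-1-driven beta-lactamase reporter. After 5 hours at 37 degrees Celsius, CCF4 460nm/530nm emission ratio gave %Activity; AC50 values derived.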

[2] = NFAT Signaling Pathway (AID 444); details: Jurkat NFAT-bla M1, carbachol, beta-lactamase ratio, 5 h; at 17.2 µM (top of the series) unless noted;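 further: carbachol stimulus at about its EC50 of 1 µM final; on the % scale 0 is the no-effect control and ±100 the full control effect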
Method in brief: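 Read-out: CCF4 FRET ratio (460 nm/530 nm) after 1 h RT dye loading, used for %activity and AC50 from titration series. Cells: Jurkat NFAT-β-lactamase/M1 line, treated with compound plus 1 uM carbachol for 5 h, 37 °C.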

[3] = Stat Signaling Pathway (AID 446); details: ME-180 SIE beta-lactamase reporter, IL-6 stimulated, 5 h; at 17.2 µM (top of the series) unless noted;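 further: ME-180 cervical cancer cells given 40 pM IL-6 alongside compound; SIE-controlled beta-lactamase reporter measured as 460/530 nm FRET emission ratio; on the % scale 0 is the no-effect control and ±100 the full control effect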
Method in brief: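 ME-180 SIE-bla cells; overnight plating; cpd + IL-6 40 pM, 5 h, 37 C; LiveBLAzer 2.5 h RT; 460/530 nm emission ratio. Normalized to 300 pM IL-6 and 125 nM JAK inhibitor controls.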

[4] = molecular target: Glucocorticoid receptor (Homo sapiens) (UniProt P04150); experiment: GR-GFP Redistribution (AID 450;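 active means compounds whose dose series gives a full or clear partial fitted curve of increased nuclear translocation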; further: potency means the concentration at half of the fitted maximal effect)
Chain of Glucocorticoid receptor (Homo sapiens) (P04150 whole entry, looked up): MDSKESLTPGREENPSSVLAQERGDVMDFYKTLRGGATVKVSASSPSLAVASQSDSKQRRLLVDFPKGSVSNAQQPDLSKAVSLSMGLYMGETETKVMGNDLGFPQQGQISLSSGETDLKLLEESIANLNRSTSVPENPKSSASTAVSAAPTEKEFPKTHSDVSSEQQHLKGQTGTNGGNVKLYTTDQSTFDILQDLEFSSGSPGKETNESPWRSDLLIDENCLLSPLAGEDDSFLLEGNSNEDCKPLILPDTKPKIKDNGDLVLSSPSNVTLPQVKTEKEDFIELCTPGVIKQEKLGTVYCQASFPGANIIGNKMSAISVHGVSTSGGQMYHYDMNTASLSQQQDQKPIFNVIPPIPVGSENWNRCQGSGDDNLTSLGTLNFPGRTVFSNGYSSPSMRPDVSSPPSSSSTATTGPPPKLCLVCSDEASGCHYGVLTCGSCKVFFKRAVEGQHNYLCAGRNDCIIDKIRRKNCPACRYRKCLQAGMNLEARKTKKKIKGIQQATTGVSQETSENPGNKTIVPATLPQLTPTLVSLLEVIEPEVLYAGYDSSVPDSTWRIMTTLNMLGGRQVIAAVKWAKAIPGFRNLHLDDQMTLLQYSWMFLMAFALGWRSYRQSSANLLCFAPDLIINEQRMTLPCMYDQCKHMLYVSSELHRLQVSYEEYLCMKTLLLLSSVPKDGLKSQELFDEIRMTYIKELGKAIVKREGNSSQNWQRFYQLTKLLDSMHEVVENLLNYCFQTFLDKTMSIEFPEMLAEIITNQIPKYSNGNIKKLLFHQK

COc1ccc(/C(O)=C2/C(=O)C(=O)N(CCN3CCOCC3)C2c2ccccn2)cc1 (centres undefined)
inactive: activity change, negative = inhibition [1] 7.11% | activity change, negative = inhibition [2] 6.7% | activity, negative = inhibition [3] 0.702% | Potency [4] > 20.6 µM

CCOC(=O)c1ccc(N2CC(O)=C(c3nc4ccccc4c(=O)[nH]3)C2=N)cc1
inactive: activity change, negative = inhibition [1] -27.9% | activity change, negative = inhibition [2] -8.54% | activity, negative = inhibition [3] -21.7% | Potency [4] > 20.6 µM

C=CCOC(=O)C1=C(C)NC(SCC(=O)N(CC)CC)=C(C#N)C1c1ccco1 (centres undefined)
inactive: activity change, negative = inhibition [1] -27.3% | activity change, negative = inhibition [2] 6.04% | activity, negative = inhibition [3] -6.01% | Potency [4] > 20.6 µM

O=C(Nc1cccnc1)c1cccnc1
inactive: activity change, negative = inhibition [1] 11.7% | activity change, negative = inhibition [2] -7.91% | activity, negative = inhibition [3] 4.68% | Potency [4] > 20.6 µM

COC(=O)C(NC(C)=O)(Nc1ccccn1)C(F)(F)F (centres undefined)
inactive: activity change, negative = inhibition [1] -1.38% | activity change, negative = inhibition [2] 5.18% | activity, negative = inhibition [3] 0.0282% | Potency [4] > 20.6 µM

O=C(CCN1CCCCC1)Nc1cccc(Cl)c1
inactive: activity change, negative = inhibition [1] 7.3% | activity change, negative = inhibition [2] -23.2% | activity, negative = inhibition [3] -0.895% | Potency [4] > 20.6 µM

c1cc2c(cc1C1=Nn3c(nnc3C3CCCCC3)SC1)OCO2
inactive: activity change, negative = inhibition [1] -22.3% | activity change, negative = inhibition [2] 14.4% | activity, negative = inhibition [3] -7.03% | Potency [4] > 20.6 µM

Cc1cc(=O)oc(C)c1C(=O)N[C@@H]1CCCCNC1=O
inactive: activity change, negative = inhibition [1] 9.85% | activity change, negative = inhibition [2] 9.68% | activity, negative = inhibition [3] 9.42% | Potency [4] > 20.6 µM

Cn1c(OCc2cccnc2)nc2c1c(=O)n(Cc1ccccc1)c(=O)n2C
inactive: activity change, negative = inhibition [1] -12.1% | activity change, negative = inhibition [2] -1.28% | activity, negative = inhibition [3] 4.58% | Potency [4] > 20.6 µM

COc1ccc(N/C(=N\c2nc(C)cc(C)n2)NC(=O)C(C)C)cc1OC
inactive: activity change, negative = inhibition [1] -12.4% | activity change, negative = inhibition [2] 21.2% | activity, negative = inhibition [3] -1.06% | Potency [4] > 20.6 µM

OCCOCCNc1ncnc2c1cnn2-c1ccccc1
inactive: activity change, negative = inhibition [1] 7% | activity change, negative = inhibition [2] 1.59% | activity, negative = inhibition [3] -1.47% | Potency [4] > 20.6 µM

COC(=O)Sc1nc(N2CCOCC2)c2c(c1C#N)CC(C)(C)OC2
inactive: activity change, negative = inhibition [1] -17.4% | activity change, negative = inhibition [2] -7.69% | activity, negative = inhibition [3] -18.3% | Potency [4] > 20.6 µM

O=C(c1ccccc1)c1cc(-c2ccccc2)on1
inactive: activity change, negative = inhibition [1] -5.5% | activity change, negative = inhibition [2] -10% | activity, negative = inhibition [3] -7.84% | Potency [4] > 20.6 µM

Cc1cc(C)n(C(=O)CNC(=O)CCc2ccccc2)n1
inactive: activity change, negative = inhibition [1] 8.64% | activity change, negative = inhibition [2] 9.94% | activity, negative = inhibition [3] 2.58% | Potency [4] > 20.6 µM

Cn1nccc1C(=O)Nc1ccccc1C(=O)O
inactive: activity change, negative = inhibition [1] -2.42% | activity change, negative = inhibition [2] 5.13% | activity, negative = inhibition [3] 4.71% | Potency [4] > 20.6 µM

Cc1nnc(N2CCOCC2)c2ccccc12
inactive: activity change, negative = inhibition [1] 5.51% | activity change, negative = inhibition [2] 6.76% | activity, negative = inhibition [3] 5.08% | Potency [4] > 20.6 µM

COc1ccc(OC)c(C2NC(=O)c3sc(=S)n(-c4ccccc4)c3N2)c1 (centres undefined)
inactive: activity change, negative = inhibition [1] -13.3% | activity change, negative = inhibition [2] -12.2% | activity, negative = inhibition [3] -13.8% | Potency [4] > 20.6 µM

Cc1cccc(COc2ccc(/C(O)=C3\C(=O)C(=O)N(CCN(C)C)C3c3ccncc3)cc2)c1 (centres undefined)
inactive: activity change, negative = inhibition [1] 4.68% | activity change, negative = inhibition [2] 13.1% | activity, negative = inhibition [3] 2.96% | Potency [4] > 20.6 µM

CCc1nc(NCCN2CCOCC2)c(C#N)c2c1CCCC2
inactive: activity change, negative = inhibition [1] -11.1% | activity change, negative = inhibition [2] -20.4% | activity, negative = inhibition [3] 6.43% | Potency [4] > 20.6 µM

CN(CCOC(=O)c1ccc2c(c1)OCCO2)Cc1ccccc1
inactive: activity change, negative = inhibition [1] 17.7% | activity change, negative = inhibition [2] -3.33% | activity, negative = inhibition [3] -4.47% | Potency [4] > 20.6 µM

O=C(c1coc(=O)c(Br)c1)N1CCCc2ccccc21
inactive: activity change, negative = inhibition [1] 11.9% | activity change, negative = inhibition [2] 0.236% | activity, negative = inhibition [3] 8.49% | Potency [4] > 20.6 µM

CCOC(=O)C1(c2nc(N)cs2)COC(=O)C1 (centres undefined)
inactive: activity change, negative = inhibition [1] 6.34% | activity change, negative = inhibition [2] -1.85% | activity, negative = inhibition [3] 2.25% | Potency [4] > 20.6 µM

Cc1nc2sc(C#N)c(N)c2c2c1CCCC2
inactive: activity change, negative = inhibition [1] -15.7% | activity change, negative = inhibition [2] -7.96% | activity, negative = inhibition [3] -6.2% | Potency [4] > 20.6 µM

CCC(C(=O)Nc1nccs1)(C(F)(F)F)C(F)(F)F
inactive: activity change, negative = inhibition [1] 0.462% | activity change, negative = inhibition [2] 11.5% | activity, negative = inhibition [3] -9.76% | Potency [4] > 20.6 µM

COC(=O)C1=C(C)N=C2SC(C)C(=O)N2C1c1cccs1 (centres undefined)
inactive: activity change, negative = inhibition [1] -11.1% | activity change, negative = inhibition [2] -9.72% | activity, negative = inhibition [3] -9.23% | Potency [4] > 20.6 µM

COc1cc(C2C(C#N)=C(N)Oc3cc(C)n(CCN4CCOCC4)c(=O)c32)cc(OC)c1OC (centres undefined)
inactive: activity change, negative = inhibition [1] 10.6% | activity change, negative = inhibition [2] 6.98% | activity, negative = inhibition [3] -2.02% | Potency [4] > 20.6 µM

From PubChem BioAssay (NCATS)
